Measured values as given in PubChem BioAssay AID1159580 (chemical genetic matrix, 2015).
Where “and” joins values, the source holds several entries; their conditions need not be identical. Equal entries are not always repeated. About 2,000 (36%) of roughly 5,500 compounds were called active. Not shown: some 18% with an inconclusive outcome. Rule as the data show it: active = normalized growth mostly below about 0.91 (no sharp cut-off); inconclusive = no clear call, values can overlap the other calls; inactive = mostly above about 0.92. Some of the results follow.

Assay: chemical genetic growth profiling, strain panel (AID 1159580);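 also: tested at 20 µM; growth read once vehicle control cultures reached saturation at 30 °C; 1 = growth at the plate median or of vehicle wells; lower values mean less growth of the strain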
Details: S. cerevisiae deletion strains, growth OD

Measured: normalized growth

CNC(=O)Oc1ccc2c(c1)[C@]1(C)CCN(C)[C@@H]1N2C
inactive: locus YAL013W, strain DEP1, active compounds read low 1.03 | locus YAL021C, strain ccr4, active compounds read low 1 | locus YAL026C, strain drs2, active compounds read low 1 | locus YAL030W, strain snc1, active compounds read low 1.02 | locus YBL061C, strain skt5, active compounds read low 1.02 | locus YBR009C, strain hhf1, active compounds read low 0.998 | locus YBR021W, strain FUR4, active compounds read low 0.99 | locus YBR023C, strain chs3, active compounds read low 1.02 | locus YBR171W, strain sec66, active compounds read low 1.03 | locus YBR229C, strain ROT2, active compounds read low 1.01 | locus YBR231C, strain swc5, active compounds read low 1.01 | locus YBR279W, strain paf1, active compounds read low 1.03 | locus YCL011C, strain gbp2, active compounds read low 1.03 | locus YCL016C, strain dcc1, active compounds read low 1.05 | locus YCL029C, strain bik1, active compounds read low 1.01 | locus YCL061C, strain MRC1, active compounds read low 1.01 | locus YCL069W, strain vba3, active compounds read low 1.02 | locus YCR088W, strain abp1, active compounds read low 1.02 | locus YDL005C, strain med2, active compounds read low 1.02 | locus YDL035C, strain GPR1, active compounds read low 1.01 | locus YDL040C, strain nat1, active compounds read low 1 | locus YDL074C, strain BRE1, active compounds read low 1.04 | locus YDL101C, strain DUN1, active compounds read low 1.01 | locus YDL134C, strain PPH21, active compounds read low 1.04 | locus YDL185W, strain tfp1, active compounds read low 0.992 | locus YDL192W, strain arf1, active compounds read low 1.02 | locus YDR001C, strain nth1, active compounds read low 1.01 | locus YDR069C, strain doa4, active compounds read low 0.998 | locus YDR101C, strain arx1, active compounds read low 1.02 | locus YDR137W, strain rgp1, active compounds read low 1.05 | locus YDR159W, strain sac3, active compounds read low 0.969 | locus YDR162C, strain NBP2, active compounds read low 1.03 | locus YDR195W, strain ref2 0.977 | locus YDR297W, strain sur2, active compounds read low 1.01 | locus YDR318W, strain mcm21, active compounds read low 1.01 | locus YDR334W, strain swr1, active compounds read low 1.02 | locus YDR335W, strain msn5, active compounds read low 1.01 | locus YDR388W, active compounds read low 1.01 | locus YDR392W, strain spt3, active compounds read low 0.816 | locus YDR502C, strain sam2, active compounds read low 1.01 | locus YEL003W, strain gim4, active compounds read low 1.01 | locus YEL037C, strain rad23, active compounds read low 1.01 | locus YEL061C, strain CIN8 (second series), active compounds read low 1.02 | locus YEL061C, strain CIN8, active compounds read low 1.01 | locus YER015W, strain faa2, active compounds read low 1.01 | locus YER016W, strain bim1, active compounds read low 1.02 | locus YER110C, active compounds read low 1.02 | locus YER111C, strain swi4, active compounds read low 1.01 | locus YER155C, strain BEM2 (second series), active compounds read low 0.99 | locus YER155C, strain BEM2, active compounds read low 0.993 | locus YER167W, strain BCK2, active compounds read low 1.02 | locus YFR010W, strain ubp6, active compounds read low 1.01 | locus YGL078C, strain dbp3, active compounds read low 1.01 | locus YGL086W, strain mad1, active compounds read low 0.999 | locus YGL167C, strain pmr1, active compounds read low 1.02 | locus YGL173C, strain kem1, active compounds read low 1.01 | locus YGL227W, strain vid30, active compounds read low 1.01 | locus YGL240W, strain doc1, active compounds read low 0.992 | locus YGL248W, strain PDE1, active compounds read low 1.01 | locus YGL253W, strain hxk2, active compounds read low 0.989 | locus YGR135W, strain pre9, active compounds read low 1.03 | locus YGR229C, strain SMI1, active compounds read low 1.01 | locus YGR252W, strain gcn5, active compounds read low 1.03 | locus YHR013C, strain ard1, active compounds read low 0.981 | locus YHR027C, strain rpn1, active compounds read low 1.03 | locus YHR030C, strain SLT2, active compounds read low 1.01 and 0.983 | locus YHR079C, strain IRE1 (second series), active compounds read low 1 | locus YHR079C, strain IRE1, active compounds read low 0.97 | locus YHR094C, strain hxt1, active compounds read low 1.01 | locus YHR129C, strain ARP1, active compounds read low 1.02 | locus YHR142W, strain chs7, active compounds read low 1.04 | locus YHR200W, strain rpn10, active compounds read low 1.01 | locus YIL066C, strain RNR3, active compounds read low 1 | locus YIL073C, strain SPO22, active compounds read low 0.995 | locus YIL125W, strain kgd1, active compounds read low 0.999 | locus YIR030C, strain dcg1, active compounds read low 0.992 | locus YJL092W, strain hpr5, active compounds read low 1.01 | locus YJL095W, strain BCK1 (second series), active compounds read low 1.03 | locus YJL095W, strain BCK1, active compounds read low 1.04 and 0.989 | locus YJL115W, strain asf1, active compounds read low 1.02 | locus YJL129C, strain trk1, active compounds read low 1.08 | locus YJL134W, strain LCB3, active compounds read low 1.01 | locus YJL154C, strain vps35, active compounds read low 1.01 | locus YJL164C, strain tpk1, active compounds read low 0.992 | locus YJL166W, strain qcr8, active compounds read low 1.02 | locus YJL168C, strain set2, active compounds read low 1.01 | locus YJL187C, strain SWE1 (second series), active compounds read low 1.03 | locus YJL187C, strain SWE1, active compounds read low 1.01 | locus YJR043C, strain POL32, active compounds read low 1.04 | locus YJR066W, strain TOR1, active compounds read low 0.954 | locus YJR075W, strain HOC1, active compounds read low 1.03 | locus YKL009W, strain mrt4, active compounds read low 1.02 | locus YKL068W, active compounds read low 0.999 | locus YKL085W, strain MDH1 (second series), active compounds read low 0.997 | locus YKL085W, strain MDH1, active compounds read low 0.997 | locus YKL160W, strain elf1, active compounds read low 1.02 | locus YKL190W, strain CNB1, active compounds read low 1.01 | locus YKR001C, strain vps1, active compounds read low 1.02 | locus YKR026C, strain gcn3, active compounds read low 1.02 | locus YKR091W, strain srl3, active compounds read low 1.02 | locus YLL001W, strain dnm1, active compounds read low 1.07 | locus YLL026W, active compounds read low 1.01 | locus YLL041C, strain sdh2, active compounds read low 1 | locus YLR027C, strain aat2, active compounds read low 0.998 | locus YLR039C, strain RIC1, active compounds read low 1.12 | locus YLR058C, strain SHM2, active compounds read low 1.01 | locus YLR102C, strain apc9, active compounds read low 1 | locus YLR113W, strain HOG1, active compounds read low 0.991 | locus YLR221C, strain rsa3, active compounds read low 1.04 | locus YLR258W, strain gsy2, active compounds read low 1 | locus YLR262C, strain YPT6 (second series), active compounds read low 1.05 | locus YLR262C, strain YPT6, active compounds read low 1.19 | locus YLR268W, strain sec22, active compounds read low 1.02 | locus YLR320W, strain mms22, active compounds read low 1.06 | locus YLR330W, strain CHS5, active compounds read low 1.01 | locus YLR342W, strain FKS1 (second series), active compounds read low 1.03 | locus YLR342W, strain FKS1, active compounds read low 1.02 | locus YLR357W, strain rsc2, active compounds read low 1.02 | locus YLR370C, strain arc18, active compounds read low 1.03 | locus YLR371W, strain rom2, active compounds read low 1 | locus YLR384C, strain iki3, active compounds read low 1.02 | locus YLR418C, strain cdc73, active compounds read low 0.991 | locus YML016C, strain PPZ1, active compounds read low 1.01 | locus YML032C, strain rad52, active compounds read low 1.01 | locus YML120C, strain ndi1, active compounds read low 1.05 | locus YML124C, strain tub3, active compounds read low 1.01 | locus YMR058W, strain fet3, active compounds read low 1.01 | locus YMR078C, strain ctf18, active compounds read low 0.996 | locus YMR125W, strain sto1, active compounds read low 1.04 | locus YMR129W, active compounds read low 1.01 | locus YMR205C, strain PFK2, active compounds read low 1.02 | locus YMR223W, strain ubp8, active compounds read low 1.01 | locus YMR231W, strain pep5, active compounds read low 1 | locus YMR263W, strain SAP30, active compounds read low 1.01 | locus YMR307W, strain GAS1, active compounds read low 1.03 | locus YNL067W, strain RPL9B, active compounds read low 1.03 | locus YNL071W, strain lat1, active compounds read low 1.01 | locus YNL128W, strain TEP1, active compounds read low 1.01 | locus YNL183C, strain NPR1, active compounds read low 0.944 | locus YNL209W, strain ssb2, active compounds read low 1.02 | locus YNL233W, strain BNI4, active compounds read low 1.02 | locus YNL248C, strain rpa49, active compounds read low 0.969 | locus YNL250W, strain rad50, active compounds read low 1.01 | locus YNL271C, strain bni1, active compounds read low 0.999 | locus YNL298W, strain CLA4, active compounds read low 1.01 | locus YNL307C, strain MCK1, active compounds read low 1.01 | locus YNL322C, strain KRE1 (second series), active compounds read low 1.02 | locus YNR049C, strain mso1, active compounds read low 1.01 | locus YNR052C, strain pop2, active compounds read low 1 | locus YOL006C, strain TOP1, active compounds read low 0.963 | locus YOL012C, strain htz1 0.928 | locus YOL147C, strain pex11, active compounds read low 1 | locus YOR001W, strain rrp6, active compounds read low 0.96 | locus YOR061W, strain CKA2, active compounds read low 1.02 | locus YOR069W, strain VPS5, active compounds read low 1.01 | locus YOR070C, strain gyp1, active compounds read low 1.03 | locus YOR080W, strain dia2, active compounds read low 1.02 | locus YOR083W, strain WHI5, active compounds read low 1.03 | locus YOR106W, strain vam3, active compounds read low 1.04 | locus YOR136W, strain idh2, active compounds read low 1.02 | locus YOR144C, strain elg1, active compounds read low 1.01 | locus YOR184W, strain ser1, active compounds read low 1.06 | locus YOR231W, strain MKK1, active compounds read low 0.96 | locus YOR265W, strain rbl2, active compounds read low 1.01 | locus YOR270C, strain vph1, active compounds read low 1.13 | locus YOR290C, strain snf2, active compounds read low 1.07 | locus YOR316C, strain cot1, active compounds read low 1.02 | locus YPL051W, strain arl3, active compounds read low 0.978 | locus YPL078C, strain atp4, active compounds read low 0.997 | locus YPL106C, strain sse1, active compounds read low 1.06 | locus YPL240C, strain hsp82, active compounds read low 1.03 | locus YPL241C, strain CIN2, active compounds read low 1.01 | locus YPL256C, strain CLN2, active compounds read low 0.986 | locus YPR119W, strain clb2, active compounds read low 1.01 | locus YPR141C, strain kar3, active compounds read low 1.01 | locus YPR163C, strain tif3, active compounds read low 1.03 | locus YPR167C, strain met16, active compounds read low 1.01 | strain wtn01, active compounds read low 1.01
